Screens from PubChem.
HCV inh – qHTS Assay for Inhibitors of Hepatitis C Virus (HCV); Huh7.5.1 HCVcc-Cre infection, luciferase reporter, 44 h; Potency, µM (top dose mostly 41.8 µM), inactives show at the highest dose activity change, negative = inhibition, hits mostly inhibitors; 340,000 tested, 3.4% active; further: potency means the concentration at half of the fitted maximal effect
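Reporter virus HCVcc-Cre (~0.5 moi) infects cells exposed to compound; seeding density 1,000 cells/well with 4 h settling beforehand. Luminescence, 15 sec read, taken 44 h post-infection following a 15 min RT substrate incubation.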
LASV entry inh – qHTS for Inhibitors of binding or entry into cells for Lassa Virus; Lassa virus pseudotype entry inhibition, cell reporter; Potency, µM (top dose mostly 37.9 µM), without a hit: at the top dose activity change, negative = inhibition, actives largely listed as inhibitors; AID 540256, 2011; 300,000 tested, 1.2% active; calls by dose curve; tested in HEK293 cells; further: potency means the concentration at half of the fitted maximal effect; nearly all actives have a fitted effect of over 50% in size
Marburg entry inh – qHTS for inhibitors of binding or entry into cells for Marburg Virus; 300,000 tested, 1.8% active; Potency, µM (titrated, usually from 37.8 µM), without a hit: top-dose activity change, negative = inhibition, usual class: inhibitors; Marburg virus pseudotyped entry inhibition, cell reporter; calls by dose curve; tested in HEK293 cells; further: potency means the concentration at half of the fitted maximal effect
FMDV antiviral – High Throughput Screening for Foot and Mouth Disease Virus Antivirals. Potency, µM (top dose mostly 57.9 µM), without a hit: at the highest dose activity change, negative = inhibition, hits mostly inhibitors. 410,000 tested, 1.2% active. FMDV antiviral cell-based qHTS; calls by dose curve; tested in HEK293T cells; further: read-out not given here; potency means the concentration at half of the fitted maximal effect; nearly all actives have a fitted effect of over 45% in size
FBPA Giardia inh – qHTS Assay for Inhibitors of Fructose-1,6-bisphosphate Aldolase from Giardia Lamblia; A8B2U2; purified Giardia FBPA; Potency, µM (doses to about 59.6 µM), for the others: at the top dose activity, negative = inhibition, most hits filed as inhibitors; 290,000 tested, 0.71% active; further: potency means the concentration at half of the fitted maximal effect; nearly all actives have a fitted effect of over 55% in size
Target sequence (A8B2U2 whole entry, looked up): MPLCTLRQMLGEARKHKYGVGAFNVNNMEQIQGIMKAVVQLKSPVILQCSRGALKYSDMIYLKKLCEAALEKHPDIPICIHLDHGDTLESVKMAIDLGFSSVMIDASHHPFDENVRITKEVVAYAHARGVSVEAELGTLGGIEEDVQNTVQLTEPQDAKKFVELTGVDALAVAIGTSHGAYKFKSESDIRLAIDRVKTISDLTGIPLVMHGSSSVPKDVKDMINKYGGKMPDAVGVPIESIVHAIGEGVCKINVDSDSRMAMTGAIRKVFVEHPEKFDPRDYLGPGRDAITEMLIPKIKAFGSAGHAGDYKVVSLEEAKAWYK
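40 nM FBPA preincubated 10 min at RT with compound (up to 57.5 uM final), then substrate plus GAPDH/TPI/NAD/arsenate coupling and diaphorase/resazurin added. Fluorescence read after 20 min at RT, 525/598 nm.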
HCMV inh – qHTS Assay for inhibitors of the human cytomegalovirus (HCMV) | AID 1259415, 2018 | 410,000 tested, 4.5% active | activity change, negative = inhibition, % at 57.5 µM | HFF cells, HCMV-luciferase reporter, 72 h; hits give low values; in the data active means activity change below about -60%; inconclusive means no clear call, values can overlap the other calls; inactive means above about -39%
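Two-dose cell screen: HFF monolayers treated with compounds and infected with luciferase-expressing HCMV at 1 PFU/cell, 72 h at 37C, then lysed for luciferase measurement.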
* = called active by the depositor; ? = inconclusive; . = no result given; ! = not confirmed by another sample; [ ] = another dose, or the depositor's remark. Sampled rows, rich in hits. Any-hit rate of the full collection: about 8.3%. Unless noted, the call rests on the fitted dose curve; in most records, active means well fitted curve in the direction sought with a large enough effect; inconclusive means small, poorly fitted or top-dose-only effect, or another doubt; inactive means no such curve, though single readings can be large; an effect the other way counts as inactive or inconclusive. On the % scale 0 is the no-effect control and ±100 the full control effect.

SMILES	HCV inh	LASV entry inh	Marburg entry inh	FMDV antiviral	FBPA Giardia inh	HCMV inh
C/C(=N\Nc1nc2ccccc2[nH]1)c1ccc(N2CCOCC2)cc1	?	10µM*	?	-54%	-4%	100
Fc1ccccc1OCCCCCCN1CCCC1	7.9µM*	-1%	-16%	-2%	-10%	5
O=C(Nc1ccccc1)c1ccc(S(=O)(=O)N2CCCCC2)cc1	?	.	.	-4%	1%	?
CS(=O)(=O)c1ccc(C(=O)OCC(=O)NC(=O)C2COc3ccccc3O2)cc1[N+](=O)[O-] (stereo not drawn)	?	-12%	-26%	0%	.	27
Cc1nn(-c2ccccc2)c(N2CCCC2)c1/C=N/NC(=S)Nc1ccc(F)cc1	?	?	?	-16%	.	?
CCOC(=O)C/C(=N\Nc1ncnc2ccccc12)c1ccccc1	?	-10%[46.1 µM]	?	6%	10%	20
O=S(=O)(NCc1ccc(Cl)cc1)c1ccc(Br)cc1C1CC[C@@H](O)C1 (stereo partly drawn)	.	.	.	.	.	-6
CC(C)(CNC(=O)c1cnn(-c2nccc(-c3ccccc3F)n2)c1C1CC1)N1CCOCC1	.	.	.	-2%	.	.
O=C(CCl)N1CCN(S(=O)(=O)Cc2ccccc2)CC1	?	.	.	28µM*	.	-76*
CC(C)(CS(=O)(=O)[O-])NC(=O)CC[N+](C)(C)CCO	-1%	3%	2.8µM*	-16%	14%	61
COc1ccccc1NC(=O)CN(C)S(=O)(=O)c1ccc2c(c1)c(=O)n(C)c(=O)n2C	.	6%[46.1 µM]	-3%[46.1 µM]	-3%	.	-4
CCC(C(=O)NCc1cccc(C)c1)n1nc(C)c2c(C)n(-c3ccccc3)nc2c1=O (stereo not drawn)	13µM*	.	.	-28%	.	?
Cc1ccc(S(=O)(=O)N2CCCc3cc(NC(=O)c4ccccc4Cl)ccc32)cc1	.	-28%[46.1 µM]	.	-4%	.	-24
CC(C)(C)c1cc(C(=O)NNc2cccc(Cl)c2)n(Cc2ccccc2)n1	-24%	?	11µM*	33%	-7%	-73*
CCOC(=O)Cc1nn(CC)c(=O)c2ccccc12	17%	.	.	6%	0%	-23
O=C(N/N=C/c1ccc2ncccc2c1)c1ccco1	-23%	2.5µM*	1.3µM*	-77%	2%	5
Cc1ccc(C(=O)N(CCN2CCCCC2)CC2CCCN(C3CCCC3)C2)s1 (stereo not drawn)	.	?	8.9µM*	22%	1%	-8
CCOc1ccc(-n2ccnc2SCC(=O)Nc2cccc3ccccc23)cc1	.	3%[46.1 µM]	.	-19%	.	?
CO/N=C(/COc1ccc(F)cc1)c1ccc(OC)cc1	6%	-21%	?	9%	6%	-103*
Cc1ccc(/C=C2\SC(=S)N(CCCC(=O)Nc3cccnc3)C2=O)cc1	0%	?	?	?	.	.
CCN(CC)C(=O)c1cccc(-c2csc(C(C)(O)c3ccc(F)c(F)c3)n2)c1 (stereo not drawn)	.	.	.	25µM*	.	.
COc1ccc(CC2S/C(=N/N=C/c3ccccc3O)NC2=O)cc1 (stereo not drawn)	?	.	.	-8%	5%	?
COc1ccc(S(=O)(=O)N2CCOCC2)cc1NC(=O)CN1CCCC1	-9%	23%	?	-11%	2%	-9
CCOC(=O)c1cccc(NC(=O)c2nn(-c3ccc(OC)cc3)c(=O)c3c2c2ccccc2n3C)c1	.	?	-3%[46.1 µM]	-14%	.	18
Cc1ccc(C(=O)NCCN2CCN(C(=O)c3ccc(C)c(C)c3)CC2)cc1C	-25%	-3%[46.1 µM]	-11%[46.1 µM]	-1%	-1%	-1
SMILES	HCV inh	LASV entry inh	Marburg entry inh	FMDV antiviral	FBPA Giardia inh	HCMV inh
Cn1c(=O)[nH]c(=O)c2c1nc1n2CCN1c1ccccc1	.	4%[46.1 µM]	3%[46.1 µM]	1%	.	10
CCOC(=O)c1ccccc1NC(=O)C1CCN(c2ncnc3sc(C)c(C)c23)CC1	?	-14%	2%[46.1 µM]	?	.	.
CCOC(=O)c1ccc(N2C(=O)c3[nH]nc(-c4ccc(C)cc4)c3C2c2ccc(O)cc2)cc1 (stereo not drawn)	.	?	10µM*	32µM*	.	-74*
COc1cc(OC)cc(-c2nc3n(n2)C(c2ccccc2)C(C(N)=O)=C(C)N3)c1 (stereo not drawn)	.	1%[46.1 µM]	-16%[46.1 µM]	-3%	.	-21
CC(C)(C)C(=O)Nc1ccc(S(=O)(=O)NC2=NCCCCC2)cc1	7%	.	.	-12%	.	0
CCC/C=N/NC(=O)CNC(=O)c1ccccc1Cl	28%	6%[46.1 µM]	5%[46.1 µM]	4%	1%	-68*
CCN(CC)C(=O)c1c(-c2ccccc2)c(-c2ccccc2)nn(CC)c1=O	.	9%[46.1 µM]	?	?	.	7
O=S(=O)(c1ccccc1)N1CCN(c2cc(-c3ccccc3)nc3ncnn23)CC1	?	15µM*	?	?	7%	-91*
COc1ccc(C(C(=O)NC(C)(C)C)N(Cc2ccccc2)C(=O)CCC(=O)Nc2cc(C)on2)cc1 (stereo not drawn)	-14%	.	.	11%	1%	-64*
COc1cc(/C=C2/SC(=S)NC2=O)ccc1OS(=O)(=O)c1ccc(C)cc1	6%	-16%	?	28µM*	15%	.
O=C(Nc1ccc(Cl)cc1C(=O)Nc1ccncc1)c1ccco1	11µM*	-13%	?	-20%	-3%	23
CSc1cc(-c2ccc(Cl)cc2)c(C(=O)NC(C)C)s1	-24%	3%	14%	-23%	0%	-5
CCc1cc(=O)oc2cc(C)cc(OC(C)C(=O)NC3CCN(Cc4ccccc4)CC3)c12 (stereo not drawn)	13µM*	-23%[46.1 µM]	?	4%	-9%	-10
CCN1C(=O)[C@H]2[C@H]3[C@H](O)[C@H](O)C/C(=N/NC(=O)OCc4ccc(OC)cc4)[C@@H]3CC[C@@H]2C1=O	.	.	.	.	3%[12.9 µM]	.
CN(CCOc1ccc(Cl)cc1)C(=O)c1cc(-c2ccco2)nc2ccccc12	?	?	?	35µM*	.	-25
CCn1cc(C(=O)NC[C@H]2CCCO2)c(=O)c2cc(F)c(N3CCN(C)CC3)cc21	.	.	-21%	.	.	.
Cc1cc(/C=C2\SC(=O)N(C)C2=O)c(C)n1-c1ccc(O)cc1	?	.	.	?	-15%	-69*
C/C1=C/C(=O)O[C@@H]2C[C@@H](CC[C@H](C)/C=C\CC1)O[C@@](O)(C1CSC(=O)N1)C2 (stereo partly drawn)	.	.	.	.	-1%	.
c1csc(-c2cn3ccc4ccccc4c3n2)c1	-29%	?	?	1%	?	160
Cc1ccccc1Cn1c2ccccc2c2cnn(CC(=O)NCCc3ccccc3)c(=O)c21	.	18%[46.1 µM]	?	8%	.	-96*
O=C(NCCS(=O)(=O)N1CCN(c2ccccc2)CC1)C(c1ccccc1)c1ccccc1	.	?	.	-18%	.	59
CCOc1ccc2[nH]c(=O)c(CN(Cc3ccco3)Cc3nnnn3Cc3ccccc3)cc2c1	?	-13%	0%	-23%	9%	-23
CC(C)CC1Nc2ncnc(N3CCOCC3)c2N(Cc2ccc(Cl)cc2)C1=O (stereo not drawn)	-13%	.	.	-21%	.	-101*!
Cc1nn(-c2ccccc2)c(C)c1/C=N/NC(=O)CSc1nnc(-c2ccccc2)n1-c1ccc(Cl)cc1	?	?	?	-22%	23%	-16
COc1ccccc1NS(=O)(=O)c1cc([N+](=O)[O-])ccc1N/N=C/c1c[nH]c2ccccc12	16µM*	-4%	?	4%	-5%	-31
C[C@H]1CCCCO[C@@H](CN(C)CC2CC2)[C@@H](C)CN([C@@H](C)CO)C(=O)c2cc(NS(=O)(=O)c3ccccc3)ccc2O1	.	.	.	.	.	-27
O=C(COc1ccc([N+](=O)[O-])cc1)Nc1ccccc1N1CCCC1	5%	.	.	?	-5%	-64*
CN(C)C(=O)Cn1c(SCC(=O)NCc2ccc3c(c2)OCO3)nc2ccccc21	-1%	17%	4%	-4%	-2%	1
